# TWEAK-Fn14 inh: TWEAK-Fn14 signaling inhibition | TWEAK-stimulated Fn14 reporter cells, luciferase luminescence, 8 h | inhibition, % at 10 µM | hit rate 2% among 360,000 | AID 1159606; in the data active = inhibition above about 50%
# PAX8 reporter: PAX8 transcriptional activity inhibition; inhibition, % at 12.6 µM; hit rate 1.2% among 360,000; RMG-I TPO-luciferase reporter, SteadyGlo, 24 h;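 active = mean replicate inhibition at least 60% with every replicate also reaching 60%; inconclusive = only one of the two criteria is met; inactive = mean below 60% and not all replicates reaching 60%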;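 also: luciferase light reporting Pax8 driven TPO promoter activity; plate controls were median of neutral control wells for no effect and mitoxantrone controls for full effect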
# LGR2 inh: blocks bursicon-induced cAMP signaling via Drosophila LGR2. HEK293 LGR2, CRE-luciferase, bursicon-stimulated, 4 h. inhibition, % at 9.99 µM. hit rate 0.35% among 380,000. AID 720647;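 active = drop in luminescence signal, shown as inhibition above about 50% in the replicate tests, limit read from the data, passing the limit was not always enough; inconclusive = probably only some replicates passing the limit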;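 also: agonist challenge used bursicon conditioned medium at about half maximal strength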
# EWS-Fli block: EWS/Fli transcriptional activity inhibition; AID 651661; hit rate 0.67% among 350,000; A673 NR0B1-luciferase reporter, viability-normalised; inhibition, % at 12.6 µM;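 active = mean inhibition of at least 50% after viability correction, with every replicate also passing that limit; inconclusive = mean reaches 50% but only one of two replicates passes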;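 also: firefly luciferase signal divided by Alamar Blue viability fluorescence both relative to DMSO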
# TROY NFkB inh: blocks TROY-dependent signaling in reporter cells; Q293 LMP1-TROYcd NF-kB luciferase reporter, 4 h; inhibition, % at 10 µM; hit rate 0.98% among 360,000; AID 1347056;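 active = compounds whose plate-normalised and pattern-corrected inhibition of the luciferase reporter signal at the single screening dose is 50% or more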
# LMP1 NFkB inh: reduces LMP1-driven NF-kappaB luciferase signal; LMP1-induced NF-kappaB luciferase reporter cells, luminescence; inhibition, % at 12.5 µM; hit rate 0.69% among 350,000; in the data active = inhibition above about 41%; inconclusive = no clear call, values can overlap the other calls;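 also: 0% = neutral control wells and 100% = reference inhibitor control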
# Numbers without * were called inactive; u = inconclusive; x = no result shown. Shown are actives, neighbours in structure and some others; about 3.2% of the full set was active somewhere.
SMILES,TWEAK-Fn14 inh,PAX8 reporter,LGR2 inh,EWS-Fli block,TROY NFkB inh,LMP1 NFkB inh
CCC(CC)NC(=O)c1cc2c(C)nn(Cc3ccccc3Cl)c2s1,74.0*,x,x,x,x,5.7
COc1cc(C(=O)N2CCN(c3ccc([N+](=O)[O-])cc3)CC2)ccc1OCc1c(C)noc1C,73.0*,x,x,x,x,15.5
CCOc1ccc(CCN2C(=S)N([C@@H](Cc3ccc(O)cc3)CN3CCC[C@@H]3CN3C(=S)NC[C@@H]3CC(C)C)C[C@@H]2Cc2ccc(O)cc2)cc1,46.1,97.9*,2.3,33.5,32.2,x
COc1ccc(C2NCCc3c2[nH]c2ccccc32)cc1CN1CCc2cc(OC)c(OC)cc2C1C (stereo not drawn),-23.1,x,x,x,7.5,-20.5
CO[C@@H]1CN(C)C(=O)c2ccc(NC(=O)C3CC3)cc2OC[C@@H](C)N(C(=O)c2ccccc2)C[C@H]1C,x,11.8,3.4,2.7,x,x
COc1ccc(-c2cc3nc4n(c(=O)c3s2)CCCCC4)cc1,31.2,-126.1,11.3,-29.1,2.2,-20.4
COCC#Cc1cnc2c(c1)C(=O)N([C@@H](C)CO)C[C@H](C)[C@@H](CN(C)S(C)(=O)=O)O2,x,-17.7,-10.9,-0.3,x,x
C/C=C/c1ccc([C@@H]2[C@H](CO)N(CC3CCCC3)C23CN(C(=O)COC)C3)cc1,x,x,-4.1,0.5,x,x
Cc1ccccc1Nc1c(-c2ccccn2)nc2ccccn12,-36.6,30.2,49.8,51.6*,29.0,-1.6
C[C@@H]1CN([C@@H](C)CO)C(=O)c2cc(NC(=O)Nc3ccc(F)cc3)ccc2O[C@@H](C)CCCCO[C@H]1CN(C)Cc1ccc(C(F)(F)F)cc1,x,83.7*,9.0,14.9,x,x
O=C(CS(=O)(=O)c1ccc(F)cc1)Nc1nccs1,-2.6,0.3,-1.5,-4.7,-14.2,6.3
CCc1ccc(NC(=O)c2noc3c2CCC3)cc1,72.7*,-10.6,x,x,28.3,0.5
Oc1c(Br)cc(Br)cc1C=Nc1ccc2c(c1)OCCO2,65.1*,-8.1,21.0,-13.1,67.3*,5.2
O=S(=O)(Nc1c(S(=O)(=O)c2ccccc2)c2nc3ccccc3nc2n1C1CCCCC1)c1ccccc1,98.0*,18.2,u,3.3,64.3*,0.4
O=C(NCCCSc1ccccc1)c1cc(Br)ccc1O,50.6*,5.8,17.9,x,35.2,-4.4
CC1CC(C)(C)Nc2ccc(N=O)cc21 (stereo not drawn),80.4*,60.0,1.6,36.5,35.4,20.7
NC(=O)N/N=C/c1c(Sc2nnnn2-c2ccccc2)nc2ccccn2c1=O,95.8*,41.7,u,4.2,-6.3,17.2
Oc1[nH]c2c(Cl)cc(Cl)cc2c1N=NC(=S)NCC1CCCO1 (stereo not drawn),102.6*,x,10.7,x,46.5,32.8
COc1cccc(OC)c1C(=O)NCCSC1CCCCC1,-1.0,14.6,11.1,5.1,-0.8,58.9*
O=C(CCN1CCCCC1)NCC[C@@H]1CC[C@@H](NC(=O)C2CCCC2)[C@@H](CO)O1,x,-16.5,10.3,-17.7,x,x
COc1ccc(-c2sc3ccc(N4CCOCC4)cc3c2C#CCO)cc1,89.6*,18.9,31.5,26.2,54.3*,-1.5
COc1ccc(S(=O)(=O)Nc2ccc3c(c2)C(=O)N([C@H](C)CO)C[C@@H](C)[C@@H](CN(C)C(=O)Nc2c(C)noc2C)O3)cc1,x,x,9.6,-1.6,x,x
O=C(CCN1CCN(c2ccccc2)CC1)c1ccc(Cl)cc1,3.5,12.0,2.4,3.5,5.0,6.5
COCCNC(=O)C[C@@H]1CC[C@@H]2[C@H](COc3ccc(NC(=O)COC)cc3C(=O)N2C)O1,x,-5.8,-10.2,5.7,x,x
COCC(=O)N1[C@H](CO)[C@@H](c2ccc(-c3ccccc3OC)cc2)C12CN(C(C)=O)C2,x,-8.5,19.2,3.7,x,x
SMILES,TWEAK-Fn14 inh,PAX8 reporter,LGR2 inh,EWS-Fli block,TROY NFkB inh,LMP1 NFkB inh
O=C(c1ccccc1)N1CCC(=O)N(C(CO)Cc2ccccc2)CC1 (stereo not drawn),-10.8,-17.3,2.8,4.0,-20.1,-2.4
Cc1ccccc1CS(=O)(=O)c1cn(CC(=O)N2CCC(C)CC2)c2ccccc12,5.6,2.6,-16.3,x,-8.4,-1.4
O=C(C[C@@H]1C[C@@H]2c3cc(NS(=O)(=O)c4ccc(F)cc4)ccc3O[C@@H]2[C@@H](CO)O1)NCc1ccc(-c2ccccc2)cc1,x,87.4*,x,18.2,x,x
O=C(N/N=C/c1cn(Cc2ccccc2)c2ccccc12)c1ccncc1,16.7,4.2,-12.8,17.3,0.5,7.3
O=S(=O)(Nc1nc(-c2sccc2Cl)cs1)c1cc(Cl)ccc1Cl,-17.7,x,x,x,57.8*,-3.4
O=C1C(C=Nc2ccccc2)=C(O)c2ccccc21,60.8*,-77.5,x,x,52.5*,10.6
O=C(C1CCC1)N1CC(=O)N2[C@H](C1)[C@H](c1ccc(C#Cc3cccc(F)c3)cc1)[C@@H]2CO,x,81.3*,-2.9,-1.9,x,x
O=C(CSCc1cccc(CSCC(=O)Nc2ccccc2)n1)Nc1ccccc1,3.9,x,x,x,-29.9,3.9
c1ccc(Nc2nc(NCc3ccco3)c3ccccc3n2)cc1,51.9*,67.0*,6.5,9.1,-6.3,-13.8
CCN(CC)S(=O)(=O)c1ccc(Cl)c(NC(=O)COC(=O)c2cc(-c3ccccc3Cl)nc3ccccc23)c1,109.8*,10.4,12.6,22.4,94.8*,-4.8
O=C1OC(c2ccc3ccccc3c2O)(c2ccc3ccccc3c2O)c2ccccc21,95.4*,-35.4,-27.7,-35.3,66.2*,-8.9
CN1/C(=C\C(=O)C[n+]2ccc3ccccc3c2)C(C)(C)c2ccccc21,48.3,77.7*,0.5,41.6,21.8,19.4
CCOC(=O)N1CCC(NC(=O)C2CCCN(Cc3nc(-c4cccc(Cl)c4)oc3C)C2)CC1 (stereo not drawn),39.1,2.6,-8.6,21.7,21.5,52.5*
COCC(C)OC(=O)c1c(N)n(CC(C)C)c2nc3ccccc3nc12 (stereo not drawn),25.6,4.9,x,x,58.2*,8.7
CC(=O)N1CCc2cc(S(=O)(=O)C(C)CC(=O)NCc3ccc(C)o3)ccc21 (stereo not drawn),0.0,4.2,18.9,-8.9,-11.5,5.6
NC1=NC(=O)/C(=C/c2ccc(Br)cc2)S1,-20.8,-1.4,-4.0,-22.7,-27.4,74.3*
COCC(=O)N1C[C@@H](C)[C@@H](OC)CN(C)C(=O)c2cc(NC(=O)Nc3cccc(F)c3)ccc2OC[C@H]1C,x,1.7,-15.6,-1.8,x,x
Cc1ccc(S(=O)(=O)N[C@H]2CC[C@H](CCNC(=O)Nc3ccc(Cl)cc3)O[C@@H]2CO)cc1,x,8.8,-0.2,-12.9,x,x
C[C@H]1CN([C@@H](C)CO)S(=O)(=O)c2ccc(C3=CCCCC3)cc2O[C@H]1CN(C)CC1CC1,x,x,10.1,8.7,x,x
C[C@]12CC[C@@H]3c4cc(O)c(O)cc4CC[C@H]3[C@@H]1CC[C@@H]2O,49.3,3.7,4.7,35.3,-13.0,-4.3
